{"source": "PubChem BioAssay AID1053128", "about": "(The Scripps Research Institute Molecular Screening Center, 2014)", "note": "Values without a mark were called inactive. The rule behind the calls is not given here."}
{"assay": "DD(E) peptide probe displacement potency, late-stage follow-up, counter-screen for fibrin DD(E)-Tn6 binding project, biochemical, fluorescence polarization, dose response (AID 1053128)", "details": "Fluorescence polarization counterscreen, Tn6 peptide/DD(E) assay", "units": {"IC50": "µM"}}
{"compound": "CCn1c(CSc2n[nH]c(N)n2)nc2cc(C(=O)O)ccc21", "IC50": "> 83.3"}
{"compound": "NS(=O)(=O)c1ccc(NS(=O)(=O)c2ccc(NC(=O)c3ccc(-c4ccccc4)cc3)cc2)cc1", "IC50": "> 83.3"}
{"compound": "Cc1cc2cc(CNS(=O)(=O)c3ccc4ccccc4c3)ccc2n1C", "IC50": "> 83.3"}
{"compound": "CN1C(=O)NC(c2ccccc2[N+](=O)[O-])C2=C1CCCC2=O", "note": "(stereo not given)", "IC50": "> 83.3"}
{"compound": "N#CC1=C(N)Oc2ccc3ccc(O)cc3c2C1c1ccsc1", "note": "(stereo not given)", "IC50": "> 83.3"}
{"compound": "COc1ccc2ccccc2c1C(O)c1nccn1C", "note": "(stereo not given)", "IC50": "> 83.3"}
{"compound": "Cc1cc(C)c(S(=O)(=O)NCCn2c(C)cc3ccccc32)c(C)c1", "IC50": "> 83.3"}
{"compound": "Cc1cc2cc(CNC(=O)c3ccc(S(=O)(=O)N4CCOCC4)cc3)ccc2n1C", "IC50": "> 83.3"}
{"compound": "O=C(O)CCCNc1cc(N2CCN(C(=O)c3ccco3)CC2)c2noc3c2c1C(=O)c1ccccc1-3", "IC50": "> 83.3"}
{"compound": "Cc1cc2c(cc1S(=O)(=O)N1CCN(c3cccc(C)c3C)CC1)OCCN2C", "IC50": "> 83.3"}
